Structures are written as SMILES. Several values for one entry are separate records, joined by “and”; a condition that tells them apart may be missing. Equal values may be shown once. Inconclusive results are not listed. A call without a number means that no potency is given here. Some compounds were tested as several samples or in several runs, with calls that do not always agree. Activity calls are given as the source filed them. Calls come from the whole dose curve; as a rule, active = well fitted activation curve with a large enough effect in the repeat runs; inconclusive = weak or mixed curves; inactive = flat fitted curve, though single readings scatter.
Potency is the fitted concentration of half-maximal effect.

The nature of the assay: A CellTox Green Cytotoxicity Assay to monitor cytotoxicity in HepG2 cells - 24 hour (AID 1224878). Note: nearly all actives have a fitted effect of over 45% in size. The conditions noted are these: CellTox Green fluorescence; series mostly up to 76.8 µM; cytotoxicity: at the top concentration. The source says:
National Center for Advancing Translational Sciences [NCATS]
NIH Chemical Genomics Center [NCGC]
U.S. Environmental Protection Agency [EPA]
National Institutes of Environmental Health Sciences [NIEHS]
National Toxicology Program [NTP]
Cell-based models are critical for drug discovery. Determining the natural cytotoxic effects resulting from test compounds is an essential research activity. A CellTox Green Cytotoxicity Assay to monitor cytotoxicity in real time of continues cell culture during 40 hours of the compound treatment was used to screen Tox21 10K library compounds in HepG2 cells. CellTox Green Cytotoxicity Assay is a nonlytic, homogeneous, biofluorescent method to measure cytotoxicity in cell culture after experimental manipulation. The assay system uses a proprietary asymmetric cyanine dye that is excluded from viable cells but preferentially stains the dead cell's DNA. […] Viable cells produce no appreciable increases in fluorescence. Therefore, the fluorescence signal produced by the binding interaction with dead cell DNA is proportional to cytotoxicity.
The mixture of HepG2 cell suspension and reagents were dispensed at 600cells/6 ul/well in 1536-well tissue culture treated black solid bottom plates using a Multidrop dispenser. After the assay plates were incubated at a 37 C/5% CO2 incubator for 5 hours, 23 nL of compounds dissolved in DMSO, positive and negative controls was transferred to the assay plate by a pintool work station. The plates were incubated at 37 C for 40 hours. The fluorescence intensity were measured at 0h, 8h, 16h, 24h, 32h and 40h time points using ViewLux plate reader during compound treatment.
With `O=c1[nH]c(=O)n([C@H]2CCCO2)cc1F`, the Potency entry is “inactive”.

Take `CC(=O)Nc1cccc(O)c1`: the Potency result was “inactive”.

Regarding `CCCSc1ccc2nc(NC(=O)OC)[nH]c2c1`, the Potency result was “inactive and 1.9 µM (active)”.

For `Cc1ccc2oc(=O)ccc2c1`, the Potency entry was “inactive”.

Regarding `CCCCCCCC(=O)OC`, the “cytotoxicity” value was -2.99% (inactive).

Consider `c1ccc(OCCOc2ccccc2)cc1`, for which the Potency entry is “inactive”.

Take `COS(C)(=O)=O`: the Potency entry was “inactive”.

`O=C(O)CC(C(=O)O)C(CC(=O)O)C(=O)O` (stereo not given): the Potency entry was “inactive”.

On to `CC(C)(N)CO`, for which the Potency result is “inactive”.

For the molecule `CC(=O)OCC(=O)[C@@]12N=C(C)O[C@@H]1C[C@H]1[C@@H]3CCC4=CC(=O)C=C[C@]4(C)[C@H]3[C@@H](O)C[C@@]12C`, the Potency entry was “inactive”.

Regarding `CCc1cccc(C)c1N`, the Potency result is “inactive”.

For the molecule `O=C(O)c1cc(C(=O)O)cc(S(=O)(=O)O)c1`, the Potency entry was “inactive”.

As for `COc1cc(Cc2cnc(N)nc2N)cc(OC)c1OC`, the Potency entry is “inactive”.

In the case of `O=C(Oc1ccccc1)c1ccccc1`, the Potency entry is “inactive”.

Take `O=C(O)c1cc(O)c(O)c(O)c1`: the Potency entry was “inactive”.

`Fc1ccc(Br)cc1`: the Potency entry is “inactive”.

Consider `COc1ccc2cc([C@H](C)C(=O)O)ccc2c1`, for which the Potency result is “inactive”.

As to `CCCC(C)=O`, the Potency result was “inactive”.

For `CCCCC(CC)CO` (stereo not given), the Potency result is “inactive”.

Turning to `COCCCOc1ccnc(CS(=O)c2nc3ccccc3[nH]2)c1C` (stereo not given), the Potency result was “inactive”.

With `CCCCCCCCCCCCCCCO`, the Potency result was “inactive”.

On to `Nc1cc([N+](=O)[O-])ccc1O`, for which the Potency result is “inactive”.

For the molecule `CCCCC(CC)COC(=O)CS` (stereo not given), the “cytotoxicity” value is 2.9% (inactive).

Take `CC(=O)CC(=O)Nc1ccccc1`: the Potency entry is “inactive”.

Regarding `CN(C)CCCN`, the Potency entry is “inactive”.

With `CC(O)COCC(C)O` (stereo not given), the Potency result is “inactive”.

As to `CC(=O)c1ccccc1`, the Potency result was “inactive”.

In the case of `O=C(OCCOCCOC(=O)c1ccccc1)c1ccccc1`, the Potency result is “inactive”.

Regarding `c1ccc2scnc2c1`, the Potency result is “inactive”.

On to `OCCOCCN1CCN(C2=Nc3ccccc3Sc3ccccc32)CC1`, for which the “cytotoxicity” value was -2.73% [at 35.3 µM] (inactive).

Turning to `CCCCCCCCCCCCOCCO`, the Potency result is “inactive”.

As for `CC(c1cc2ccccc2s1)N(O)C(N)=O` (stereo not given), the Potency result was “inactive”.

In the case of `CCCCCCCCCCCCS`, the Potency result was “inactive”.

Regarding `Cc1ccc(S(N)(=O)=O)cc1`, the Potency entry is “inactive”.

In the case of `CC(C)(C)[C@@H](O)[C@@H](Cc1ccc(Cl)cc1)n1cncn1`, the Potency result is “inactive”.

With `C=CCOC(=O)c1ccccc1C(=O)OCC=C`, the Potency result is “inactive”.

Turning to `CC1=CC(=O)NS(=O)(=O)O1`, the Potency result is “inactive”.

Consider `CCCCCCCCCC`, for which the Potency entry is “inactive”.

Consider `CN(C)CCOCCN(C)C`, for which the Potency entry is “inactive and 49 µM (active)”.

Take `c1c[nH]cn1`: the Potency entry was “inactive”.

The record behind these values is PubChem BioAssay (Tox21).
